# The campaign covered roughly 66,000 compounds. About 960 (1.5%) showed an effect of 50% or more. Many of the other results were omitted from the sample, so strong results are more common in it than they were.
# Tested on: Trypanosoma brucei
# Experiment: Trypanosoma brucei 72 hour study
# Assay type: functional, organism-based
# Parameters: scale not given: in the data most compounds retested in dose-response had high values
smiles,measurement,setting,value
O=C(O)C(F)(F)F.O=C(O)C(F)(F)F.c1ccc(CN2CC[C@@H]3O[C@@H](COCC4CCOCC4)CC[C@@H]32)nc1,Percent Effect,"30 µM, 30.03 µM",11.6%
Nc1ccnc(N2C[C@@H]3CC[C@H](C2)N(CC2CCC2)C3=O)n1,Percent Effect,"30 µM, 30.03 µM",-6.843%
COc1ncccc1CN1CC[C@]2(C[C@@H](OCc3ccccn3)CO2)C1.O=C(O)C(F)(F)F.O=C(O)C(F)(F)F.O=C(O)C(F)(F)F,Percent Effect,"30 µM, 30.03 µM",2.267%
CCSc1ccc(C(=O)N2CC[C@](O)(CC)[C@H](O)C2)s1,Percent Effect,"30.3 µM, […]",-1.451%
OC1(CN2CCC(Oc3cccc(C(F)(F)F)c3)CC2)CCNC1 (stereo not given),Percent Effect,"30 µM, 30.03 µM",92%
CCn1nnc2c1C(COCC(=O)N(C)C)CN(Cc1ccco1)C2.O=C(O)C(F)(F)F (stereo not given),Percent Effect,"30.3 µM, […]",-38.68%
O=C(C1CCOCC1)N1CCc2ncc(CN3CCOCC3)n2CC1.O=C(O)C(F)(F)F,Percent Effect,"30.3 µM, […]",-405.3%
O=C(NCCc1ccn(-c2ccc(F)cc2)n1)C1CCCO1 (stereo not given),Percent Effect,"30.3 µM, […]",99.62%
CN1CC(=O)N(c2ccccc2)CC12CCN(C(=O)c1ccnnc1)C2.O=C(O)C(F)(F)F (stereo not given),Percent Effect,"30.3 µM, […]",-13.49%
O=C(c1csc2nc(-c3ccc(Cl)cc3)cn12)N1CCCC(CO)C1 (stereo not given),Percent Effect,"30 µM, 30.03 µM",-27.9%
CC(=O)N1CCC(c2c(CN(C)C)cnc3cc(C)nn23)CC1,Percent Effect,"30.3 µM, […]",-17.17%
Cc1cc(SCC(=O)O)nc2nn(CC(F)F)c(C)c12,Percent Effect,"30.3 µM, […]",-20.88%
Cc1nc(C2(O)CCCNCC2)sc1CCOc1ccc(F)cc1.Cl (stereo not given),Percent Effect,"30.3 µM, […]",73.77%
CNc1cccc(CC2COCCN(C(=O)c3cccnc3)C2)n1 (stereo not given),Percent Effect,"30.3 µM, […]",5.622%
O=C(C1CCCC1)N1CCC(c2ccnc(Nc3cnccn3)n2)C1 (stereo not given),Percent Effect,"30.3 µM, […]",9.82%
Cn1cnnc1S(=O)(=O)C1CCN(S(=O)(=O)c2ccccc2F)CC1,Percent Effect,"30 µM, 30.03 µM",-32%
CC(C)C1CN(c2cccc(C#N)n2)CCCN1CC1CC1 (stereo not given),Percent Effect,"30.3 µM, […]",-2.966%
COc1cccc([C@@H]2N[C@H](c3nccs3)Cc3ccsc32)c1OC,Percent Effect,"30.3 µM, […]",100.1%
Cl.c1cc(CC2CCCNC2)nc(NCCc2cnccn2)c1 (stereo not given),Percent Effect,"30.3 µM, […]",-1.325%
Cc1ccccc1SC1CCN(C(=O)[C@H]2[C@@H]3CNC[C@@H]32)CC1,Percent Effect,"30.3 µM, […]",52.77%
Cc1ccc(CNCc2c[nH]nc2C(C)(C)C)c(OC2CCOC2)c1 (stereo not given),Percent Effect,"30 µM, 30.03 µM",-38.61%
Cc1cc(NC(=O)Nc2ccc3c(ccn3CCN(C)C)c2)n(C)n1,Percent Effect,"30.3 µM, […]",55.17%
CCc1n[nH]c(C2CN(C(=O)CCn3ccccc3=O)CCO2)n1 (stereo not given),Percent Effect,"30.3 µM, […]",7.899%
CC(C)c1ccc(C(CN)N2CCc3sccc3C2)cc1 (stereo not given),Percent Effect,"30.3 µM, […]",99.87%
O=C(c1ccc(=O)[nH]c1)N1CCC(Oc2cccc(C(F)(F)F)c2)CC1,Percent Effect,"30.3 µM, […]",9.238%
O=C(c1cccnc1)N1CCC(Oc2cccc(C(F)(F)F)c2)CC1,Percent Effect,"30.3 µM, […]",6.021%
Cn1cccc1C(O)CNS(=O)(=O)c1ccccc1Br (stereo not given),Percent Effect,"30.3 µM, […]",101.8%
C[C@@H]1CN(CCOc2ccc(Cl)cc2)CC[C@@]1(O)C1CCOCC1,Percent Effect,"30 µM, 30.03 µM",-42.79%
FC1(F)CCN(Cc2cccnc2)CC12CCN(c1cnccn1)C2.O=C(O)C(F)(F)F.O=C(O)C(F)(F)F.O=C(O)C(F)(F)F (stereo not given),Percent Effect,"30.3 µM, […]",-8.346%
O=C(Nc1ccccn1)c1csc(NC2CCCC2)n1,Percent Effect,"30 µM, 30.03 µM",1.318%
Cc1ccc(CN(Cc2ccncc2)C2CC(C)(C)NC(C)(C)C2)o1.O=C(O)CC(O)(CC(=O)O)C(=O)O,Percent Effect,"30.3 µM, […]",-22.8%
O=C(O)C(F)(F)F.O=C(O)C(F)(F)F.c1cnc(N2CCC3(CCN(CC4CC4)CC3)CC2)nc1,Percent Effect,"30.3 µM, […]",8.512%
CCOc1ccccc1-c1cc(N)[nH]n1.Cl,Percent Effect,"30.3 µM, […]",-3.53%
CC(C)NC(=O)C1CN(Cc2ccc(F)cc2)CC12CCOCC2.O=C(O)C(F)(F)F (stereo not given),Percent Effect,"30 µM, 30.03 µM",-12.09%
CCC(C)(COc1ncccc1Cl)NCC(=O)NCC(C)C (stereo not given),Percent Effect,"30 µM, 30.03 µM",-31.89%
CCC1=N[C@@]2(CC[C@@H]3CN(CC4CC4)C[C@@H]32)C(=O)N1CC1CC1.O=C(O)C(F)(F)F,Percent Effect,"30 µM, 30.03 µM",-23.62%
COc1ccnc(N2CCCN(C(=O)Cc3ccc(C)s3)CC2)n1,Percent Effect,10 µM,-47.83%
Cc1cccc(CNC2CC3(CCN(CCO)CC3)c3ccccc32)n1.O=C(O)C(F)(F)F.O=C(O)C(F)(F)F (stereo not given),Percent Effect,"30.3 µM, […]",13.54%
Cn1ncc2c1C(COCC1CC1)CN(C(=O)c1cscn1)C2.O=C(O)C(F)(F)F (stereo not given),Percent Effect,"30 µM, 30.03 µM",21.88%
Cn1cc(CN2CCn3cc(CNC(=O)c4cccn4C)nc3C2)cn1.O=C(O)C(F)(F)F,Percent Effect,"30 µM, 30.03 µM",21.81%
N#Cc1cccnc1N1CCC(C2CCCCCN2C(N)=O)CC1 (stereo not given),Percent Effect,"30.3 µM, […]",5.33%
N#Cc1cccnc1N1CCC(C2CCCCCN2C(=O)C2CC2)CC1 (stereo not given),Percent Effect,"30.3 µM, […]",53.48%
CC(=O)N1CCCCCC1C1CCN(c2ncccc2C#N)CC1 (stereo not given),Percent Effect,"30.3 µM, […]",13.42%
Cn1cnnc1-c1ccnc(NCc2ccccc2)c1,Percent Effect,"30.3 µM, […]",5.527%
Br.Cn1nccc1CN1CCOC(c2cccc(-c3cncnc3)n2)C1 (stereo not given),Percent Effect,"30.3 µM, […]",-1.234%
Cn1nccc1CN1CCOC(c2ccc(-c3cncnc3)cn2)C1 (stereo not given),Percent Effect,"30.3 µM, […]",1.674%
Cn1nccc1CN1CCOC(c2cccc(Nc3ccccn3)n2)C1 (stereo not given),Percent Effect,"30.3 µM, […]",100.5%
O=C(Nc1ccc(F)c(Br)c1)N1CCCC1,Percent Effect,"30 µM, 30.03 µM",97.43%
NC(=O)c1cc(NC(=O)N2CCCCCC2)ccc1F,Percent Effect,"30 µM, 30.03 µM",-43.72%
NC(=O)c1cc(NC(=O)N2CCOCC2)ccc1F,Percent Effect,"30 µM, 30.03 µM",-9.926%
CC(C)CN1CCC2(C=C(C(=O)N(C)C)c3ccccc32)CC1.O=C(O)C(F)(F)F,Percent Effect,"30.3 µM, […]",-83.33%
Cc1ccc(CN2CCn3cc(CNC(=O)c4cnn(C)c4)nc3C2)s1.O=C(O)C(F)(F)F,Percent Effect,"30 µM, 30.03 µM",-34.09%
CC(C)C(=O)N1CCC2(CC1)COCCN2Cc1ccc(F)cc1.O=C(O)C(F)(F)F,Percent Effect,"30 µM, 30.03 µM",21.09%
Cc1cc2c(=O)n3c(nc2s1)CCN(Cc1cncn1C)CC3.Cl,Percent Effect,"30.3 µM, […]",6.762%
CCCNC(=O)CNc1cc(C#N)ccc1OCC,Percent Effect,"30 µM, 30.03 µM",58.39%
CCOc1ccc(C#N)cc1NCC(=O)OC,Percent Effect,"30.3 µM, […]",-4.293%
same,Percent Effect,"10 mM, 10 mM as filed; unlikely as a test dose",-28.98%
CCNC(=O)NC(=O)CNc1cc(C#N)ccc1OCC,Percent Effect,"30.3 µM, […]",-6.445%
same,Percent Effect,"10 mM, 10 mM as filed; unlikely as a test dose",-44.56%
CCN(CC)C(=O)Cc1csc(C(C)C)n1,Percent Effect,"30 µM, 30.03 µM",-85.89%
CC(C)c1nc(CN(C)C(=O)CCc2ccc3c(c2)OCO3)cs1,Percent Effect,"30 µM, 30.03 µM",12.36%
CNC(=O)CN(C)C(=O)Cc1csc(C(C)C)n1,Percent Effect,"30 µM, 30.03 µM",70.2%
CC(C)c1nc(CN(C)C(=O)[C@H](N)Cc2ccc(Cl)cc2)cs1,Percent Effect,"30 µM, 30.03 µM",-3.528%
CC(C)c1nc(CN(C)C(=O)c2ccc3c(c2)OCO3)cs1,Percent Effect,"30 µM, 30.03 µM",56.82%
CC(C)C[C@@H](N)C(=O)N(C)Cc1csc(C(C)C)n1,Percent Effect,"30 µM, 30.03 µM",100.6%
CC(C)c1nc(CN(C)C(=O)C(O)c2ccc(Cl)cc2)cs1 (stereo not given),Percent Effect,"30 µM, 30.03 µM",3.875%
CCN(CC(=O)NC)C(=O)Cc1csc(C(C)C)n1,Percent Effect,"30 µM, 30.03 µM",-25.08%
CC(C)c1nc(CN(C)C(=O)c2ccc3c(c2)OCC(=O)N3)cs1,Percent Effect,"30 µM, 30.03 µM",17.57%
Cc1cccc(CN2C(=O)CO[C@@H]3CN(C4CCOCC4)C[C@H]32)c1.O=C(O)C(F)(F)F,Percent Effect,"30 µM, 30.03 µM",-46.8%
O=C(O)C(F)(F)F.O=C(c1ccco1)N1C[C@H]2CCCN(CC3CC3)[C@H]2C1,Percent Effect,"30 µM, 30.03 µM",-18.48%
CCN(C)c1ncnc2c1CCN(Cc1ccc(F)cc1)CC2.O=C(O)C(F)(F)F.O=C(O)C(F)(F)F,Percent Effect,"30 µM, 30.03 µM",0%
CC(=O)N1CCOCC2(CN(Cc3ccc(C)o3)CCO2)C1.O=C(O)C(F)(F)F (stereo not given),Percent Effect,"30 µM, 30.03 µM",0.2271%
COCCCC1(CO)CCCN(CCc2ccccc2)C1 (stereo not given),Percent Effect,"30 µM, 30.03 µM",60.85%
COCCCC1(CO)CCCN(CCc2ccccn2)C1 (stereo not given),Percent Effect,"30 µM, 30.03 µM",-19.7%
COCCC1(CO)CCCN(CCCc2ccccc2)C1 (stereo not given),Percent Effect,"30 µM, 30.03 µM",-35.64%
COCCn1c(=O)n(C)c(=O)c2ccc(C3CCC(CN)CC3)nc21.Cl (stereo not given),Percent Effect,"30.3 µM, […]",8.357%
COc1cccc(CNC(Cc2cccs2)c2nc(C)c(C)s2)c1OC.Cl (stereo not given),Percent Effect,"30.3 µM, […]",-32.09%
CCc1ccc2nc(C)cc(C(=O)NC[C@@H]3CCNC[C@H]3O)c2c1,Percent Effect,"30 µM, 30.03 µM",-34.49%
CCc1ccc2nc(C)cc(C(=O)N[C@@H]3CNC[C@H]3O)c2c1,Percent Effect,"30 µM, 30.03 µM",-69.69%
CCc1ccc2nc(C)cc(C(=O)N[C@@H]3CCCNC3)c2c1,Percent Effect,"30 µM, 30.03 µM",86.43%
CCS(=O)(=O)N1CCCC2(COCCN(c3ccccn3)C2)C1.O=C(O)C(F)(F)F (stereo not given),Percent Effect,"30 µM, 30.03 µM",-23.72%
Cc1nn(C)c(Cl)c1CNCc1cccnc1N1CCOCC1.Cl,Percent Effect,"30 µM, 30.03 µM",16.35%
COC(=O)Cn1c(C)cc(=O)c2cc(F)ccc21,Percent Effect,"30.3 µM, […]",-56.52%
CC1(c2ccccc2)CCCN(Cc2cncn2C2CCCC2)C1 (stereo not given),Percent Effect,"30 µM, 30.03 µM",102.5%
COCCn1cncc1CN1CCCC(C)(c2ccccc2)C1 (stereo not given),Percent Effect,"30 µM, 30.03 µM",-43.69%
CC1(c2ccccc2)CCCN(Cc2cncn2C2CC2)C1 (stereo not given),Percent Effect,"30 µM, 30.03 µM",-39.24%
Cn1ccc(C(=O)N2CCCCC2c2cc(CCO)[nH]n2)n1 (stereo not given),Percent Effect,"30.3 µM, […]",-16.55%
O=C(Cc1cccs1)N1C[C@H]2CN(CC3CCCO3)CC[C@H]2C1.O=C(O)C(F)(F)F (stereo not given in full),Percent Effect,"30 µM, 30.03 µM",-6.249%
COC(=O)c1cc(C(=O)N2CCOC(C)(C)C2)n(-c2ccccc2)n1,Percent Effect,"30.3 µM, […]",6.059%
Cc1nc(C)n(CC2CCCN2CC(=O)NCCc2ccsc2)n1 (stereo not given),Percent Effect,"30 µM, 30.03 µM",-16.47%
